Bioassay records: PubChem BioAssay, Center for Chemical Genomics, University of Michigan
TAR Tat displ = TAR RNA-Tat peptide displacers, HIV-1, primary screen, biochemical, FRET, FAM/TAMRA-labeled Tat; HIV-1 TAR RNA, Tat peptide displacement FRET; stronger effect = higher value; hit rate 0.6% among 100,000; z-score (no concentration beside the values); active means z-score of 3 or more in at least 2 runs
CDC25B CDK2 inh = primary biochemical HTRF screen for blockers of M-phase inducer phosphatase 2 binding to CDK2/cyclin A; HTRF CDC25B-CDK2/CyclinA binding, anti-His/anti-Flag; stronger effect = higher value; hit rate 0.72% among 94,000; P30305+P24941; z-score (no concentration beside the values); in the data active means z-score above about 3.2
An asterisk follows results filed as active. A selection: hits, their analogues and other compounds. The true share with any hit is near 0.86%.

How did CC(=O)Oc1ccc(C(=O)Nc2ccc3nc(-c4ccccc4)oc3c2)cc1 do in these assays?
CDC25B CDK2 inh: -2.4

How did O=c1c(O)c(-c2ccc(O)c(O)c2)oc2cc(O)ccc12 do in these assays?
TAR Tat displ: 3.6

How did O=C(NCc1ccccn1)c1cccs1 do in these assays?
TAR Tat displ: 1.3; CDC25B CDK2 inh: -0.64

What do the screens show for `COc1ccc(-c2cc3nc(C)cc(NCC(C)C)n3n2)cc1OC`?
TAR Tat displ: 2.6; CDC25B CDK2 inh: -0.86

Results for Cc1ccc(CNc2ccc3c(c2)nc(C)n3C)cc1 ?
TAR Tat displ: 1.1; CDC25B CDK2 inh: -1.8

How did O=C(CSc1ccc([N+](=O)[O-])cc1Cl)NCc1ccccc1 do in these assays?
CDC25B CDK2 inh: 15*

What do the screens show for `CC(C)Cn1cc(NC(=O)Nc2ccc(F)cc2Cl)c2ccccc2c1=O`?
TAR Tat displ: 1.9

Results for Cc1cc(Nc2cc(Cl)ccc2C)n2nc(-c3ccco3)nc2n1 ?
TAR Tat displ: -0.12

How did CC1CCCN(c2cc(NCC(=O)O)c3c4c(onc24)-c2ccccc2C3=O)C1 (stereo unspecified) do in these assays?
TAR Tat displ: -6; CDC25B CDK2 inh: 3*

Results for CC1=C(C(=O)Nc2cc(Cl)ccc2C(=O)NC2CCCC2)SCCO1 ?
TAR Tat displ: 1.8

Results for Cc1ccccc1OCc1nnc2n1CC(C)S2 (stereo unspecified) ?
CDC25B CDK2 inh: -2.3

How did O=C1CC(c2cccc(F)c2F)c2c(nc(SCc3cccc(Cl)c3)[nH]c2=O)N1 (stereo unspecified) do in these assays?
TAR Tat displ: 0.61; CDC25B CDK2 inh: -0.93

How did CCN(CC)CCNc1cc(N2CCOCC2)c2noc3c2c1C(=O)c1ccccc1-3 do in these assays?
TAR Tat displ: 6.5*; CDC25B CDK2 inh: -4.9

What do the screens show for `CC(C)Cn1cc(NC(=O)NCCCN(C)c2ccccc2)c2ccccc2c1=O`?
TAR Tat displ: -0.7; CDC25B CDK2 inh: 19*

Results for O=C(Nc1sc2c(c1C(=O)NCc1ccco1)CCC2)c1csnn1 ?
TAR Tat displ: 9.3*; CDC25B CDK2 inh: -0.63

How did c1ccc(-n2cnc3cc(NCc4ccco4)ccc32)cc1 do in these assays?
TAR Tat displ: -0.51; CDC25B CDK2 inh: 3.3

How did COc1ccc(Nc2cc(N3CCN(C)CC3)c3noc4c3c2C(=O)c2ccccc2-4)cc1 do in these assays?
TAR Tat displ: 0.88; CDC25B CDK2 inh: 7.5*

How did CC1CCCN(CCNc2cc(N(C)C)c3noc4c3c2C(=O)c2ccccc2-4)C1 (stereo unspecified) do in these assays?
TAR Tat displ: 9.3*; CDC25B CDK2 inh: -2.1

Results for O=C(Nc1ccc2c(c1)nc1n2CCN(C2CCCCC2)C1)NC1CCCCC1 ?
TAR Tat displ: -3; CDC25B CDK2 inh: -1.3

How did Nc1cccc(N2CCn3c(nc4ccccc43)C2)c1 do in these assays?
TAR Tat displ: -3.4; CDC25B CDK2 inh: 7.4*

How did N#CC1=C2SCN(c3ccc(Br)cc3)CN2C(=O)CC1c1ccccc1F (stereo unspecified) do in these assays?
TAR Tat displ: -1.9; CDC25B CDK2 inh: 7.3*

What do the screens show for `Cc1cc(N2CCN(C)CC2)nc(N2CCN(C(=O)Nc3ccc(Cl)cc3)CC2)n1`?
TAR Tat displ: 0.85

Results for CCOC(=O)C1CCCN(c2cc(NCCO)c3c4c(onc24)-c2ccccc2C3=O)C1 (stereo unspecified) ?
TAR Tat displ: 8.8*; CDC25B CDK2 inh: 0.97

What do the screens show for `Cc1ccc(C)n1-c1cccc(N)c1`?
TAR Tat displ: -3.2; CDC25B CDK2 inh: 4

Results for O=C(COCc1cc(-c2ccco2)on1)NCCN1CCOCC1 ?
TAR Tat displ: 0.71

What do the screens show for `Cn1cc(S(=O)(=O)N2CCc3ccccc32)cc1C(=O)Nc1ccc(S(N)(=O)=O)cc1`?
TAR Tat displ: 0.06; CDC25B CDK2 inh: 0.05

Results for CCN(CC)S(=O)(=O)N(CC(=O)O)CC(=O)O ?
TAR Tat displ: 0.75

Results for Nc1ncc(S(=O)(=O)O)s1 ?
CDC25B CDK2 inh: -0.5

What do the screens show for `COc1cc(C2CC(=O)N3CN(c4ccc(C)cc4)CSC3=C2C#N)cc(Br)c1O` (stereo unspecified)?
TAR Tat displ: -0.6; CDC25B CDK2 inh: 1.7

What do the screens show for `Cc1c(C(=O)O)sc2ncnc(Nc3cccc(Cl)c3)c12`?
TAR Tat displ: 21*

How did O=C(Nc1ccc(F)cc1)C(=O)Nc1ccc2nc3n(c(=O)c2c1)CCCCC3 do in these assays?
TAR Tat displ: 1.8; CDC25B CDK2 inh: 0.01
